Assay results as given in PubChem BioAssay AID431 (Sanford-Burnham Center for Chemical Genomics, 2006).
Screen size: about 63,000 compounds; about 1,100 (1.7%) were called active. The sample holds actives, similar compounds and a random draw of the others, so the mix is not that of the screen. Results with a measured potency or affinity are listed apart. A number with no mark means an inactive call.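 How the source made its calls: active means compounds whose percent cytotoxicity in the single-dose primary screen, scaled between solvent and toxic-drug controls, exceeds 50; inactive means the rest.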

Assay: cytotoxicity in KRAS-transformed pancreatic duct cells, primary screen, cell-based, fluorescence, HTS (AID 431);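 further: 0% = DMSO solvent wells and 100% = doxorubicin-treated wells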
Conditions: HPDE-C7K KRASV12 cells, Alamar Blue viability, 48 h; at 10 µM; stronger effect = higher value

| Compound | cytotoxicity |
| --- | --- |
| c1cncc(-c2nn3c(-c4ccncc4)nnc3s2)c1 | -1% |
| CCCn1c(=O)c(C(=O)Nc2nnc(CC)s2)c(O)c2ccccc21 | 14.3% |
| CCOC(=O)c1ccc(NC(=O)CCc2nc(-c3ccccc3)no2)cc1 | -8% |
| O=C(Nc1ccccc1N1CCN(C(=O)c2ccccc2)CC1)c1cc2ccccc2o1 | -7.4% |
| COc1ccc(C2=CC(c3ccc(OC)c(OC)c3)n3nnnc3N2)c(OC)c1 (stereo not drawn) | 4% |
| Cc1nc2ccccc2c(=O)n1/N=C/c1cccnc1 | 20.1% |
| CCOC(=O)c1oc2c(C)c(O)ccc2c(=O)c1-c1nncn1-c1ccccc1 | -6.3% |
| CC(=O)c1ccccc1OC(=O)c1ccco1 | -0.8% |
| N#CC(C(=O)NCc1ccccc1)c1nc2ccccc2nc1N1CCCC1 (stereo not drawn) | 8.4% |
| O=C(CSc1ncnc2ccccc12)N1CCCC1 | -10.1% |
| COc1cc(/C=C/C2=NC(=O)C(C)(C)O2)ccc1O | 32.6% |
| Cc1cccc(-c2nnc(NC(=O)c3ccc(Cl)cc3)o2)c1 | 87.9% (active) |
| CN(C)c1ccc(C(=O)c2ccc(N(C)C)c(N)c2)cc1N | 46% |
| CCOC(=O)c1[nH]c2ccc(OCC)cc2c1NC(=O)CN1CCN(c2ccccc2)CC1 | 7.4% |
| Cc1ccc(SC(C)C(=O)NCC(C)C)cc1 (stereo not drawn) | 0% |
| COc1ccc(NC(=O)C(c2ccccc2)N(C)C(=O)c2cnccn2)cc1 (stereo not drawn) | -2.6% |
| Cc1[nH]n2c(=O)cc(C(C)(C)C)nc2c1-c1ccccc1 | 81.8% (active) |
| Cc1nc(-c2c(-c3ccc(O)cc3O)noc2C(F)(F)F)cs1 | 1.3% |
| CCOc1ccc(Nc2c3c(nc4ncnn24)CC(C)CC3)cc1 (stereo not drawn) | 4.3% |
| O=C(Nc1ccc2snnc2c1)N1CCN(c2ccccc2)CC1 | -17.1% |
| CN1Cc2cc(C(=O)c3cc(Cl)cc(CSc4ncccn4)c3O)cnc2NC1=O | 66.2% (active) |

| Compound | cytotoxicity |
| --- | --- |
| Cc1ccc(-c2cc(-c3cccc(F)c3)n[nH]2)c(O)c1 | 10.8% |
| COc1ccccc1-c1nc(C#N)c(N2CCc3ccccc3C2)o1 | 20.5% |
| Oc1ccccc1-c1cc(-c2ccccc2Cl)[nH]n1 | 15.9% |
| O=C(NCc1ccco1)c1cccc2ccccc12 | -9% |
| CCOc1ccc2[nH]c(=O)c(CN(Cc3ccco3)C(=O)c3cccc(F)c3)cc2c1 | 82% (active) |
| c1cncc(Nc2nc(-c3ccncc3)cs2)c1 | 4.9% |
| Cn1c(SC2=CS(=O)(=O)c3ccccc32)nc2ccccc21 | 86.7% (active) |
| Cc1nnc2n(Cc3ccccc3)c(=O)c3c4c(sc3n12)CN(Cc1ccccc1)CC4 | 1.6% |
| Cc1cc(NC(=O)CSc2nnc3c(C)cc4c(C)ccc(C)c4n23)no1 | 70.6% (active) |
| O=C(Nc1ccc(Nc2ccccc2)cc1)c1ccc(Br)o1 | 93% (active) |
| COc1ccc(OC)c(C2C(C#N)=C(N)Oc3cc(N)ccc32)c1 (stereo not drawn) | 9.4% |
| COc1ccccc1CCC(=O)Nc1nc2ccccc2[nH]1 | 3.7% |
| Cc1c(C(=O)OC2CCCCC2)[nH]c2c1C(=O)CC(C)(C)C2 | 3.6% |
| CCC(c1nnnn1C(C)(C)C)N1CCN(c2cc(Cl)ccc2C)CC1 (stereo not drawn) | -6.4% |
| CCOC(=O)C1CCN(C(=O)c2ccc(Cl)c(Cl)c2)CC1 | -6.5% |
| Cc1onc(-c2ccccc2)c1C(=O)Nc1cc(C(F)(F)F)ccc1N1CCOCC1 | 60.3% (active) |
| NC(=O)c1ccccc1NC(=O)CCc1ccccc1 | 3.2% |
| O=S(=O)(NCc1ccccc1)c1cccc2nonc12 | 4.4% |
| Cc1ccc(Nc2nc(N3CCOCC3)nc(N3CCOCC3)n2)cc1 | 10.2% |
| O=C(Cn1ncc2c(=O)oc3ccccc3c21)NC1CC1 | -0.5% |
| Cc1ccc2oc(-c3ccc(NC(=O)c4cccnc4)cc3)nc2c1 | 56.9% (active) |

| Compound | cytotoxicity |
| --- | --- |
| CC(C)C(=O)N1CCc2cc(-c3csc(N)n3)ccc21 | -1% |
| Cc1ccc2c(C)nc(Nc3nc(CSc4nnnn4-c4ccccc4)cc(=O)[nH]3)nc2c1 | 54.8% (active) |
| CC(C)c1nc(SCC(=O)NCc2ccccc2)n[nH]1 | -9.2% |
| c1ccc(-n2nnnc2Oc2cccc3cccnc23)cc1 | -4.5% |
| CN(C)c1ccc(NC(=O)CN2CCC(C(=O)c3ccc(F)cc3)CC2)cc1 | 10.1% |
| CCOC(=O)C1=C(c2ccccc2)NC(SCC(=O)Nc2ccccc2C)=C(C#N)C1c1ccco1 (stereo not drawn) | 39% |
| COc1ccc(OC)c(NC(=O)c2cc(-c3ccc(C)cc3O)n[nH]2)c1 | -0.5% |
| COc1cc(OC)cc(-c2nnc(Nc3nc4c(F)cccc4s3)o2)c1 | 5.5% |
| CCOC(=O)n1ccc(C(=O)Nc2ccccc2F)n1 | -9.8% |
| COC(=O)C1=C(C)NC2=C(C(=O)c3ccccc32)C1c1ccc(-c2ccc(C(=O)O)cc2)o1 (stereo not drawn) | 62.8% (active) |
| O=C1c2ccccc2NC(c2ccco2)N1O (stereo not drawn) | 9.4% |
| O=C(Cn1nnc(-c2ccc3c(c2)OCO3)n1)NCc1ccco1 | -12.9% |
| COc1cc(-c2nc3cnccn3c2Nc2ccccc2)ccc1O | 16.3% |
| Cc1ccc(C)c(NC(=O)CN(C)S(=O)(=O)c2ccc(F)cc2)c1 | -4.8% |
| CCOC(=O)C1CCN(S(=O)(=O)c2ccc3c(c2)CCCN3C(C)=O)CC1 | -5.4% |
| O=C(Cc1cccs1)Nc1nc(-c2ccccc2)cs1 | -14.2% |
| Cc1ccc2[nH]c3c(N4CCOCC4)ncnc3c2c1 | 16.2% |
| CCCCOC(=O)c1ccc(NC(=O)c2ccoc2C)cc1 | 5% |
| COc1ccccc1-c1cc(C(F)(F)F)nc(S(=O)(=O)CCCC(=O)N2CCCCC2C)n1 (stereo not drawn) | 50.1% (active) |
| c1coc(CNc2ncnc3sc4c(c23)CCCCC4)c1 | -13.4% |
| Oc1ccccc1-c1nc(N2CCN(Cc3ccccc3)CC2)c2ccccc2n1 | 13% |
